{"source": "the supplement of paper PMC8728848", "binders": {"B1": {"name": "PX9961M-bvu-482-23-482 (Bacteroides vulgatus) (protein)", "chain": "WLDLAPSTQVDTETSINVLSDIEFTLNGIYSTMQSSDAYSGRLVYYGDVTGDDMQAVSSTKRTGNYYRFNFTKDNGPSSHWSYLYSIIQNCNLILMNVDKLSIDEDETEYKNDLKGQALAIRGMALFDLTRIFGYPYLKDNGASLGVPIVKELSTIDSKPARNTVAECYTEIISDLKNSTELLSGDFNKGKVNRWAAMTLLSRVYLYKGEYNEALTMAENAIKGAEKEGYALWTNEEYPTAWGNDASASNPGEILFEIVNLTTDSPGKESMGYLNSYNGYDDMCITCSFYQLLKKDPKDVRLKILSFDKKYYAYVNKYQPQQGENITDANIPLIRLSEAYLNAAEAAVQTGDNAKAVKYLNSIVQRANPENSVEGKTLTLENVLDERRKELVAEGHRMYDVIRNGMTVKRIDVKDSDINKTKHNTAYMEYDWNFHKILLPIPKKEMDANPNMKQNPGYVD"}}, "assay_in_all_cases": "glycan array binding signal (z-score within array); higher = stronger binding", "details_in_all_cases": "glycan notation: IUPAC condensed, linker removed", "key": {"[1]": {"target": "Fuc(a1-2)Gal(b1-3)GlcNAc(b1-2)Man(a1-3)[Fuc(a1-2)Gal(b1-3)GlcNAc(b1-2)Man(a1-6)]Man(b1-4)GlcNAc(b1-4)GlcNAc", "method_in_brief": "(§1)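 Glycan array binding is given as a within-array Z-score, which can be read as non-binding when negative. The arrays, 3228 of them, came from the Consortium for Functional Glycomics database and were retained only where the protein sequence was available. Z-scores were averaged across arrays of the same protein sequence at different concentrations or buffers and across linkers.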"}, "[2]": {"target": "Fuc(a1-2)Gal(b1-3)GlcNAc(b1-3)GalNAc", "method_in_brief": "as §1"}, "[3]": {"target": "Fuc(a1-2)Gal(b1-3)[Fuc(a1-4)]GlcNAc", "method_in_brief": "as §1"}, "[4]": {"target": "Fuc(a1-2)Gal(b1-3)[Fuc(a1-4)]GlcNAc(b1-3)[Gal(b1-4)GlcNAc(b1-6)]Gal(b1-4)Glc", "method_in_brief": "as §1"}, "[5]": {"target": "Fuc(a1-2)Gal(b1-4)GlcNAc(b1-2)[Fuc(a1-2)Gal(b1-4)GlcNAc(b1-4)]Man(a1-3)[Fuc(a1-2)Gal(b1-4)GlcNAc(b1-2)Man(a1-6)]Man(b1-4)GlcNAc(b1-4)GlcNAc", "method_in_brief": "as §1"}, "[6]": {"target": "Fuc(a1-2)Gal(b1-4)GlcNAc(b1-3)Gal(b1-4)GlcNAc", "method_in_brief": "as §1"}, "[7]": {"target": "Fuc(a1-2)Gal6S(b1-4)Glc6S", "method_in_brief": "as §1"}, "[8]": {"target": "Fuc(a1-2)[Gal(a1-3)]Gal(b1-3)GlcNAc", "method_in_brief": "as §1"}, "[9]": {"target": "Fuc(a1-2)[Gal(a1-3)]Gal(b1-4)GlcNAc", "method_in_brief": "as §1"}, "[10]": {"target": "Fuc(a1-2)[Gal(a1-3)]Gal(b1-4)GlcNAc(b1-2)Man(a1-3)[Fuc(a1-2)[Gal(a1-3)]Gal(b1-4)GlcNAc(b1-2)Man(a1-6)]Man(b1-4)GlcNAc(b1-4)GlcNAc", "method_in_brief": "as §1"}, "[11]": {"target": "Fuc(a1-2)[GalNAc(a1-4)]Gal(b1-4)GlcNAc", "method_in_brief": "as §1"}, "[12]": {"target": "Fuc(a1-3)[Gal(b1-4)]GlcNAc(b1-2)Man(a1-3)[Fuc(a1-3)[Gal(b1-4)]GlcNAc(b1-2)Man(a1-6)]Man(b1-4)GlcNAc(b1-4)[Fuc(a1-6)]GlcNAc", "method_in_brief": "as §1"}, "[13]": {"target": "Fuc(a1-3)[Gal3S(b1-4)]GlcNAc6S", "method_in_brief": "as §1"}, "[14]": {"target": "Gal(a1-3)[Gal(a1-4)]Gal(b1-4)GlcNAc", "method_in_brief": "as §1"}, "[15]": {"target": "Gal(a1-4)Gal(b1-3)GlcNAc(b1-2)Man(a1-3)[Gal(a1-4)Gal(b1-3)GlcNAc(b1-2)Man(a1-6)]Man(b1-4)GlcNAc(b1-4)GlcNAc", "method_in_brief": "as §1"}, "[16]": {"target": "Gal(b1-3)GlcNAc(b1-2)Man(a1-3)[GlcNAc(b1-4)][Gal(b1-3)GlcNAc(b1-2)Man(a1-6)]Man(b1-4)GlcNAc(b1-4)GlcNAc", "method_in_brief": "as §1"}, "[17]": {"target": "Gal(b1-4)GalNAc(b1-3)[Fuc(a1-2)]Gal(b1-4)GlcNAc", "method_in_brief": "as §1"}, "[18]": {"target": "Gal(b1-4)GlcNAc(a1-6)Gal(b1-4)GlcNAc", "method_in_brief": "as §1"}, "[19]": {"target": "Gal(b1-4)GlcNAc(b1-2)Man(a1-3)Man(b1-4)GlcNAc(b1-4)GlcNAc", "method_in_brief": "as §1"}, "[20]": {"target": "Gal(b1-4)GlcNAc(b1-2)Man(a1-3)[Gal(b1-4)GlcNAc(b1-2)Man(a1-6)][GlcNAc(b1-4)]Man(b1-4)GlcNAc(b1-4)[Fuc(a1-6)]GlcNAc", "method_in_brief": "as §1"}, "[21]": {"target": "Gal(b1-4)GlcNAc(b1-2)[Gal(b1-4)GlcNAc(b1-6)]Man(a1-6)[GlcNAc(b1-4)][Gal(b1-4)GlcNAc(b1-2)Man(a1-3)]Man(b1-4)GlcNAc(b1-4)GlcNAc", "method_in_brief": "as §1"}, "[22]": {"target": "Gal(b1-4)GlcNAc(b1-2)[Gal(b1-4)GlcNAc(b1-6)]Man(a1-6)[GlcNAc(b1-4)][Gal(b1-4)GlcNAc(b1-2)[Gal(b1-4)GlcNAc(b1-4)]Man(a1-3)]Man(b1-4)GlcNAc(b1-4)[Fuc(a1-6)]GlcNAc", "method_in_brief": "as §1"}, "[23]": {"target": "Gal(b1-4)GlcNAc(b1-3)Gal(b1-3)GalNAc", "method_in_brief": "as §1"}, "[24]": {"target": "Gal(b1-4)GlcNAc(b1-3)Gal(b1-4)GlcNAc(b1-3)Gal(b1-4)GlcNAc", "method_in_brief": "as §1"}, "[25]": {"target": "Gal(b1-4)GlcNAc(b1-3)Gal(b1-4)GlcNAc(b1-3)Gal(b1-4)GlcNAc(b1-2)Man(a1-3)[Gal(b1-4)GlcNAc(b1-3)Gal(b1-4)GlcNAc(b1-3)Gal(b1-4)GlcNAc(b1-2)Man(a1-6)]Man(b1-4)GlcNAc(b1-4)GlcNAc", "method_in_brief": "as §1"}, "[26]": {"target": "Gal(b1-4)GlcNAc(b1-3)Gal(b1-4)GlcNAc(b1-3)Gal(b1-4)GlcNAc(b1-3)Gal(b1-4)GlcNAc(b1-2)Man(a1-3)[Gal(b1-4)GlcNAc(b1-3)Gal(b1-4)GlcNAc(b1-3)Gal(b1-4)GlcNAc(b1-3)Gal(b1-4)GlcNAc(b1-2)Man(a1-6)]Man(b1-4)GlcNAc(b1-4)[Fuc(a1-6)]GlcNAc", "method_in_brief": "as §1"}, "[27]": {"target": "Gal(b1-4)GlcNAc(b1-3)Gal(b1-4)[Fuc(a1-3)]GlcNAc(b1-3)Gal(b1-4)[Fuc(a1-3)]GlcNAc", "method_in_brief": "as §1"}}, "note": "Only a selection was taken, and the strongest signals are over-represented in it overall.", "data": [{"binder": "B1", "values": [{"measurement": "glycan array binding signal (z-score)", "setting": "[1]", "value": 0.321}, {"measurement": "glycan array binding signal (z-score)", "setting": "[2]", "value": -1.09}, {"measurement": "glycan array binding signal (z-score)", "setting": "[3]", "value": -0.893}, {"measurement": "glycan array binding signal (z-score)", "setting": "[4]", "value": 0.057}, {"measurement": "glycan array binding signal (z-score)", "setting": "[5]", "value": 1.74}, {"measurement": "glycan array binding signal (z-score)", "setting": "[6]", "value": -1.33}, {"measurement": "glycan array binding signal (z-score)", "setting": "[7]", "value": 0.138}, {"measurement": "glycan array binding signal (z-score)", "setting": "[8]", "value": -0.45}, {"measurement": "glycan array binding signal (z-score)", "setting": "[9]", "value": -0.597}, {"measurement": "glycan array binding signal (z-score)", "setting": "[10]", "value": 1.68}, {"measurement": "glycan array binding signal (z-score)", "setting": "[11]", "value": -0.779}, {"measurement": "glycan array binding signal (z-score)", "setting": "[12]", "value": 1.97}, {"measurement": "glycan array binding signal (z-score)", "setting": "[13]", "value": -0.788}, {"measurement": "glycan array binding signal (z-score)", "setting": "[14]", "value": 4.04}, {"measurement": "glycan array binding signal (z-score)", "setting": "[15]", "value": 1.92}, {"measurement": "glycan array binding signal (z-score)", "setting": "[16]", "value": -0.064}, {"measurement": "glycan array binding signal (z-score)", "setting": "[17]", "value": -0.62}, {"measurement": "glycan array binding signal (z-score)", "setting": "[18]", "value": 1.66}, {"measurement": "glycan array binding signal (z-score)", "setting": "[19]", "value": 0.327}, {"measurement": "glycan array binding signal (z-score)", "setting": "[20]", "value": 0.416}, {"measurement": "glycan array binding signal (z-score)", "setting": "[21]", "value": -0.402}, {"measurement": "glycan array binding signal (z-score)", "setting": "[22]", "value": -0.596}, {"measurement": "glycan array binding signal (z-score)", "setting": "[23]", "value": -1.18}, {"measurement": "glycan array binding signal (z-score)", "setting": "[24]", "value": -0.219}, {"measurement": "glycan array binding signal (z-score)", "setting": "[25]", "value": 1.88}, {"measurement": "glycan array binding signal (z-score)", "setting": "[26]", "value": 0.966}, {"measurement": "glycan array binding signal (z-score)", "setting": "[27]", "value": -0.719}]}]}
